Screening data (PubChem)
In the library only some 11% were active in any assay of this set; here they are far more common.
NS1 inh – inhibitors of influenza NS1 protein function | Potency, µM (titrated, usually from 46.1 µM), without a hit: at the highest dose activity, positive = more growth | actives 0.4% (n = 270,000) | AID 2326; calls by dose curve; also: actives are rising curves; nearly all actives have a fitted effect of over 50% in size
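Compounds were scored for reversing the slow growth caused by influenza A NS1 in S. cerevisiae, measured by optical density at 600 nm. Assay medium contained 2% galactose at pH 6.0; NS1-free yeast of the same strain were the positive control.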
AMA1 RON2 block – AMA1-RON2 (P. falciparum) interaction inhibition | actives 0.2% (n = 360,000) | AlphaScreen AMA1-biotinylated RON2 peptide binding | Potency, µM (top dose mostly 58.2 µM), without a hit: at the top dose activity change, negative = inhibition, most hits filed as inhibitors;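 also: 0% = vehicle wells and -100% = peptide control; nearly all actives have a fitted effect of over 45% in size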
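AMA1 (3D7) with his tag at 25 nM final met compounds first, then biotinylated RON2 peptide at 25 nM; detection used donor plus acceptor beads, 10 µg/mL apiece, read by AlphaScreen after 30 min at room temperature.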
Sm TGR block – inhibitors of Schistosoma mansoni thioredoxin glutathione reductase; actives 3% (n = 360,000); purified TGR, DTNB reduction, TNB absorbance 405 nm; Q962Y6; AID 485364; Potency, µM (highest dose often 114 µM), inactives show top-dose activity change, negative = inhibition, most hits filed as inhibitors; also: % is scaled to controls: 0 for no effect and ±100 for the full control effect; nearly all actives have a fitted effect of over 60% in size
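TGR 20 nM + NADPH 100 uM (dispensed conc.), cpd preinc 15 min RT; start with NADPH (500 uM addition) then DTNB (15 mM addition). Kinetic TNB absorbance, 405 nm filter. Four-parameter Hill fit across titration.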
Pf growth 48h – inhibits P. falciparum growth in the first generation, 48 h; AID 504832; Potency, µM (series often up to 28.7 µM), for the others: top-dose activity change, negative = inhibition, hits mostly inhibitors; actives 5.9% (n = 310,000); P. falciparum luciferase growth in erythrocytes, 48 h; also: % is scaled to controls: 0 for no effect and ±100 for the full control effect
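Luminescence readout; reporter = integrated firefly luciferase in P. falciparum. RBC culture at 2% hematocrit, 0.1% parasitemia final, 37 C/5% CO2; decreased signal taken as growth inhibition.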
Pf growth 96h – P. falciparum growth inhibition at 96 hours; P. falciparum luciferase reporter growth, 96 h; Potency, µM (top dose mostly 28.7 µM), without a hit: at the top dose activity change, negative = inhibition, hits mostly inhibitors; actives 6.9% (n = 320,000); also: % is scaled to controls: 0 for no effect and ±100 for the full control effect
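P. falciparum expressing integrated firefly luciferase, in erythrocytes at 2% hematocrit, 0.05% parasitemia, incubated with compounds 96 h at 37 C, 5% CO2. Growth inhibition read as loss of luminescence; two-generation exposure targets delayed-death apicoplast inhibitors.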
The depositor's hits bear a star; ? = inconclusive; . = not tested or not shown; [ ] = dose if it differs, or a comment. Unless noted, calls follow the shape of the dose curve; as a rule, active = well fitted curve in the direction sought with a large enough effect; inconclusive = small, poorly fitted or top-dose-only effect, or another doubt; inactive = no such curve, though single readings can be large; an effect the other way counts as inactive or inconclusive. Potency is read from the fitted curve at half-maximal effect.

SMILES | NS1 inh | AMA1 RON2 block | Sm TGR block | Pf growth 48h | Pf growth 96h
CCOc1ccc(-c2ncncc2-c2ccccc2OC)c(O)c1 | 1% | 12% | 5% | 2.9µM* | ?
COc1ccc([C@@H]2C[C@H](c3ccccc3)Oc3cc(OC)c(OC)c(OC)c32)cc1 | 1% | -22% | 12% | 9.3µM* | ?
Cn1c(=O)c2nc(Cl)c(-c3ccccc3)nc2n(C)c1=O | -33% | 7% | -16% | 4.1µM* | ?
Cc1ccc2cc(/C=C/C(=O)c3ccco3)c(Cl)nc2c1 | -41% | -14% | 8.9µM* | ? | 0%
Cc1ccc(CC(=O)NCc2nc(-c3ccccc3)no2)cc1 | . | . | 14% | . | .
O=C1NC2CCc3nc4ccccc4c(=O)n3C2=Nc2ccccc21 (stereo not given) | 2% | 6% | -22% | 28% | 12µM*
O=C(NCc1cc2ccccc2[nH]1)c1ccccc1F | 20% | 1% | 0% | 77% | ?
Cc1cc(C)cc(NC(=S)/N=C(\N)Nc2nc(C)c3ccccc3n2)c1 | 22% | 8% | 4% | ? | 13µM*
CCOC(=O)c1ccc(Oc2nc(NC)nc(SC)n2)cc1 | -7% | -6% | -18% | 3.7µM* | .
COc1ccccc1NC(=O)CCC(=O)Nc1ccccc1OC | 3%[9.22 µM] | 11% | -2% | 6% | -8%
Cc1nc(NC(=O)c2ccccc2)sc1-c1cc(C(=O)N2CCOCC2)nn1Cc1ccccc1 | . | -5% | . | . | .
CCOc1cc(-c2ccc(OC(=O)c3ccc(C)cc3)c(OC)c2)cc(=O)c2c(C)oc(C)c12 | . | . | -27% | . | .
CC(C)N1CCN(Cc2cccn2-c2ccccn2)CC1CCO (stereo not given) | -2% | -4% | -9% | 3% | 3%
COc1ccc(S(=O)(=O)N(C(C)=O)c2ccc(OC(C)=O)c3ccccc23)cc1[N+](=O)[O-] | 11% | -11% | -13% | 6.6µM* | -3%
N/C(=N\OC(=O)CCCc1ccccc1)c1ccccc1Cl | -31% | 83% | 0% | 12% | 33%
Cc1nc([N+](=O)[O-])cn1Cc1cccc2ccccc12 | 0% | -3% | 0% | 10µM* | 21%
Cc1c(-c2ccccc2)c(=O)oc2c(CN3CCN(C)CC3)c(O)ccc12 | . | . | 30% | . | .
Cc1cccc(C)c1NC(=O)C1(N(Cc2ccco2)C(=O)Cn2nnnc2N)CCCCC1 | -11% | 2% | 0% | 6% | 6.6µM*
CC(=O)Nc1ccc(-n2cnnn2)cc1 | -1% | -14% | -27% | 16% | -12%
O=C(CCCn1c(=O)c2ccccc2n(Cc2cccc(F)c2)c1=O)NC1CCN(Cc2ccccc2)CC1 | . | . | 2% | 6.6µM* | ?
COC(=O)c1ccccc1NC(=O)c1ccc2c(c1)OCCO2 | -99% | 4% | 17% | 4% | ?
Cn1c(=O)[nH]c(=O)c2c1nc(SCCN1CCCCC1)n2Cc1ccccc1 | -1% | 34% | 3% | ? | -22%
CCN(CC)c1ccc2cc(C(N)=O)c(=O)oc2c1 | -14% | 9% | -8% | 109% | 10µM*
COc1ccc(NC(=O)c2cc(C)nc3ccccc23)cc1S(=O)(=O)N1CCOCC1 | . | -13% | . | . | .
Cc1ccc(NC(=O)COc2ccc3oc4c(c3c2)CCCC4)cc1C | . | . | 13% | . | .
SMILES | NS1 inh | AMA1 RON2 block | Sm TGR block | Pf growth 48h | Pf growth 96h
Cc1oc2c(CN3CCCC3)c(O)ccc2c(=O)c1Oc1ccccc1Br | -3% | 13% | 6% | 1.7µM* | 6%
C=CCOC(=O)C1=C(C)N=C2SCCC(=O)N2C1/C=C/c1ccccc1 (stereo not given) | 18% | -6% | 8% | ? | -32%[1.15 µM]
COc1cc(CNC(C)(C)CO)cc(Br)c1OCc1ccc(Cl)cc1Cl | -18% | -7% | -3% | 12µM* | 13µM*
CN(C)CC/C=C1/c2ccccc2Sc2c(O)cc(Cl)cc21 | ? | -18% | -23% | ? | 0.83µM*
CCOc1ccc(CN(C)C(=O)Cc2c[nH]c3ccccc23)cc1 | -37% | 23% | 7% | 26%[0.00184 µM] | -3%
O=C1COc2ccc(C(=O)C[n+]3cccc(O)c3)cc2N1 | 1% | 1% | ? | 7% | 35%
